PubChem BioAssay AID1159580 (chemical genetic matrix, 2015)
Hit rate of the full screen: of about 5,500 compounds, about 2,000 (36%) were called active. Roughly 18% stayed inconclusive and do not appear here. Cut-off read from the data, not from the text of the source: active = normalized growth mostly below about 0.91 (no sharp cut-off); inconclusive = no clear call, values can overlap the other calls; inactive = mostly above about 0.92. This is one part of the list.

Assay: chemical genetic growth profiling, strain panel (AID 1159580);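 note: tested at 20 µM; growth read once vehicle control cultures reached saturation at 30 °C; 1 = growth at the plate median or of vehicle wells; lower values mean less growth of the strain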
Conditions: growth OD
[1] = S. cerevisiae deletion strains, locus YAL013W, strain DEP1, hits give low values
[2] = S. cerevisiae deletion strains, locus YGR229C, strain SMI1, hits give low values
[3] = S. cerevisiae deletion strains, locus YJR075W, strain HOC1, hits give low values
[4] = S. cerevisiae deletion strains, locus YMR263W, strain SAP30, hits give low values
[5] = S. cerevisiae deletion strains, locus YMR307W, strain GAS1, hits give low values
[6] = S. cerevisiae deletion strains, locus YNL153C, strain GIM3, hits give low values
[7] = S. cerevisiae deletion strains, locus YNL322C, strain KRE1, hits give low values
[8] = S. cerevisiae deletion strains, locus YPL055C, strain LGE1, hits give low values
[9] = S. cerevisiae deletion strains, locus YPL241C, strain CIN2, hits give low values

Measured: normalized growth

C[C@H]1O[C@@H](n2cc(F)c(=O)[nH]c2=O)[C@H](O)[C@@H]1O
inactive: [1] 1.04 | S. cerevisiae deletion strains, locus YAL040C, strain CLN3, hits give low values 1 | S. cerevisiae deletion strains, locus YCL061C, strain MRC1 (second series), hits give low values 1.01 | S. cerevisiae deletion strains, locus YDR363W, strain ESC2, hits give low values 1.02 | S. cerevisiae deletion strains, locus YER002W, strain NOP16, hits give low values 1.04 | [2] 1.07 | [3] 1.01 | [4] 1.01 | [5] 1 | [6] 1.02 | S. cerevisiae deletion strains, locus YNL175C, strain NOP13, hits give low values 1 | S. cerevisiae deletion strains, locus YNL197C, strain WHI3, hits give low values 1 | S. cerevisiae deletion strains, locus YNL224C, strain SQS1, hits give low values 0.984 | [7] 1.02 | S. cerevisiae deletion strains, locus YOR083W, strain WHI5 (second series), hits give low values 1.01 | [8] 1.02 | [9] 1.01

C[C@H]1OC(n2cc(F)c(=O)[nH]c2=O)C(O)[C@@H]1O (stereo partly drawn)
inactive: [1] 1 | S. cerevisiae deletion strains, locus YBR021W, strain FUR4, hits give low values 1 | S. cerevisiae deletion strains, locus YBR229C, strain ROT2, hits give low values 1.01 | S. cerevisiae deletion strains, locus YCL029C, strain bik1, hits give low values 0.973 | S. cerevisiae deletion strains, locus YDL035C, strain GPR1, hits give low values 1 | S. cerevisiae deletion strains, locus YDL074C, strain BRE1, hits give low values 1.02 | S. cerevisiae deletion strains, locus YDL101C, strain DUN1, hits give low values 1 | S. cerevisiae deletion strains, locus YDL134C, strain PPH21, hits give low values 1 | S. cerevisiae deletion strains, locus YDL185W, strain tfp1, hits give low values 0.97 | S. cerevisiae deletion strains, locus YDL192W, strain arf1, hits give low values 0.97 | S. cerevisiae deletion strains, locus YDR101C, strain arx1, hits give low values 1 | S. cerevisiae deletion strains, locus YDR150W, strain NUM1, hits give low values 0.982 | S. cerevisiae deletion strains, locus YDR162C, strain NBP2, hits give low values 1.04 | S. cerevisiae deletion strains, locus YDR318W, strain mcm21, hits give low values 0.973 | S. cerevisiae deletion strains, locus YDR388W, hits give low values 0.986 | S. cerevisiae deletion strains, locus YDR502C, strain sam2, hits give low values 1 | S. cerevisiae deletion strains, locus YEL061C, strain CIN8, hits give low values 1 | S. cerevisiae deletion strains, locus YER110C, hits give low values 0.948 | S. cerevisiae deletion strains, locus YER155C, strain BEM2, hits give low values 0.995 | S. cerevisiae deletion strains, locus YER167W, strain BCK2, hits give low values 0.989 | S. cerevisiae deletion strains, locus YGL078C, strain dbp3, hits give low values 0.979 | S. cerevisiae deletion strains, locus YGL086W, strain mad1, hits give low values 0.957 | S. cerevisiae deletion strains, locus YGL248W, strain PDE1, hits give low values 1.01 | S. cerevisiae deletion strains, locus YGR078C, strain PAC10, hits give low values 1.02 | S. cerevisiae deletion strains, locus YGR135W, strain pre9, hits give low values 1 | [2] 1.03 | S. cerevisiae deletion strains, locus YGR252W, strain gcn5, hits give low values 1.01 | S. cerevisiae deletion strains, locus YHR030C, strain SLT2, hits give low values 0.996 | S. cerevisiae deletion strains, locus YHR079C, strain IRE1 (second series), hits give low values 0.985 | S. cerevisiae deletion strains, locus YHR094C, strain hxt1, hits give low values 0.968 | S. cerevisiae deletion strains, locus YHR129C, strain ARP1, hits give low values 1 | S. cerevisiae deletion strains, locus YHR200W, strain rpn10, hits give low values 0.969 | S. cerevisiae deletion strains, locus YIL066C, strain RNR3, hits give low values 0.99 | S. cerevisiae deletion strains, locus YIL073C, strain SPO22, hits give low values 0.894 | S. cerevisiae deletion strains, locus YIL125W, strain kgd1, hits give low values 0.973 | S. cerevisiae deletion strains, locus YIR030C, strain dcg1, hits give low values 0.982 | S. cerevisiae deletion strains, locus YJL095W, strain BCK1, hits give low values 1.04 | S. cerevisiae deletion strains, locus YJL134W, strain LCB3, hits give low values 1.01 | S. cerevisiae deletion strains, locus YJL168C, strain set2, hits give low values 0.993 | S. cerevisiae deletion strains, locus YJL187C, strain SWE1 (second series), hits give low values 1.01 | S. cerevisiae deletion strains, locus YJR043C, strain POL32, hits give low values 0.993 | [3] 1.01 | S. cerevisiae deletion strains, locus YKL009W, strain mrt4, hits give low values 0.959 | S. cerevisiae deletion strains, locus YKL068W, hits give low values 0.98 | S. cerevisiae deletion strains, locus YKL085W, strain MDH1 (second series), hits give low values 0.981 | S. cerevisiae deletion strains, locus YKL085W, strain MDH1, hits give low values 0.981 | S. cerevisiae deletion strains, locus YKL190W, strain CNB1, hits give low values 1 | S. cerevisiae deletion strains, locus YKR001C, strain vps1, hits give low values 0.966 | S. cerevisiae deletion strains, locus YLR039C, strain RIC1, hits give low values 0.994 | S. cerevisiae deletion strains, locus YLR058C, strain SHM2, hits give low values 0.993 | S. cerevisiae deletion strains, locus YLR102C, strain apc9, hits give low values 0.983 | S. cerevisiae deletion strains, locus YLR262C, strain YPT6, hits give low values 1 | S. cerevisiae deletion strains, locus YLR268W, strain sec22, hits give low values 0.995 | S. cerevisiae deletion strains, locus YLR330W, strain CHS5, hits give low values 0.994 | S. cerevisiae deletion strains, locus YLR342W, strain FKS1 (second series), hits give low values 0.991 | S. cerevisiae deletion strains, locus YLR371W, strain rom2, hits give low values 0.961 | S. cerevisiae deletion strains, locus YLR418C, strain cdc73, hits give low values 1.05 | S. cerevisiae deletion strains, locus YML016C, strain PPZ1, hits give low values 1 | S. cerevisiae deletion strains, locus YML032C, strain rad52, hits give low values 0.951 | S. cerevisiae deletion strains, locus YML124C, strain tub3, hits give low values 0.974 | S. cerevisiae deletion strains, locus YMR078C, strain ctf18, hits give low values 0.945 | S. cerevisiae deletion strains, locus YMR223W, strain ubp8, hits give low values 0.975 | [4] 1.02 | [5] 0.977 | S. cerevisiae deletion strains, locus YNL067W, strain RPL9B, hits give low values 1.02 | S. cerevisiae deletion strains, locus YNL128W, strain TEP1, hits give low values 1.01 | [6] 1.02 | S. cerevisiae deletion strains, locus YNL233W, strain BNI4, hits give low values 1.02 | S. cerevisiae deletion strains, locus YNL250W, strain rad50, hits give low values 0.984 | S. cerevisiae deletion strains, locus YNL271C, strain bni1, hits give low values 0.988 | S. cerevisiae deletion strains, locus YNL298W, strain CLA4, hits give low values 0.963 | S. cerevisiae deletion strains, locus YNL307C, strain MCK1, hits give low values 0.967 | [7] 0.998 | S. cerevisiae deletion strains, locus YNR052C, strain pop2, hits give low values 0.958 | S. cerevisiae deletion strains, locus YOL006C, strain TOP1, hits give low values 1.03 | S. cerevisiae deletion strains, locus YOL012C, strain htz1 1.08 | S. cerevisiae deletion strains, locus YOL147C, strain pex11, hits give low values 0.982 | S. cerevisiae deletion strains, locus YOR061W, strain CKA2, hits give low values 1.01 | S. cerevisiae deletion strains, locus YOR069W, strain VPS5, hits give low values 1 | S. cerevisiae deletion strains, locus YOR136W, strain idh2, hits give low values 0.983 | S. cerevisiae deletion strains, locus YOR144C, strain elg1, hits give low values 0.965 | S. cerevisiae deletion strains, locus YOR184W, strain ser1, hits give low values 0.921 | S. cerevisiae deletion strains, locus YOR316C, strain cot1, hits give low values 0.974 | [8] 1.02 | [9] 0.996 | S. cerevisiae deletion strains, locus YPR119W, strain clb2, hits give low values 0.985 | S. cerevisiae deletion strains, locus YPR141C, strain kar3, hits give low values 0.974 | S. cerevisiae deletion strains, locus YPR163C, strain tif3, hits give low values 0.964 | S. cerevisiae deletion strains, locus YPR167C, strain met16, hits give low values 0.988 | S. cerevisiae deletion strains, strain wtn01, hits give low values 0.994 | S. cerevisiae strains, strain wild type, hits give low values 1
